Test results taken from PubChem BioAssay (NCI).
About 83,000 compounds went through this panel and 20% of them were active in at least one assay; those are over-represented in the sample as a whole.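 Interpretation: 100, growth as untreated; towards 0, rising growth inhibition; 0, no net growth; 0 to -100, cell death. Compounds scoring below 10 were considered active.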 Calls of active or inactive are those of the source.

Key:
Experiment in all cases: NCI-60 one-dose screen, 48 h (100 = growth as untreated, 0 = no growth, -100 = all killed)
T-47D breast = tested on: T-47D breast
BT-549 breast = tested on: BT-549 breast
MDA-MB-435 melanoma = tested on: MDA-MB-435 melanoma
SW-620 colon = tested on: SW-620 colon
MCF7 breast = tested on: MCF7 breast
HCT-116 colon = tested on: HCT-116 colon
HCC-2998 colon = tested on: HCC-2998 colon
KM12 colon = tested on: KM12 colon
MDA-MB-468 breast = tested on: MDA-MB-468 breast

Measured: growth

O=C(NN1C(=O)/C(=C/C=C/c2ccc([N+](=O)[O-])o2)SC1=S)c1ccc([N+](=O)[O-])cc1
active: T-47D breast; 10 µM unless noted -60.9% | BT-549 breast; 10 µM unless noted -93.2% | MDA-MB-435 melanoma; 10 µM unless noted -86.9% | SW-620 colon; 10 µM unless noted -77.7% | MCF7 breast; 10 µM unless noted -61.4% | HCT-116 colon; 10 µM unless noted -76.3% | HCC-2998 colon; 10 µM unless noted -94.8% | KM12 colon; 10 µM unless noted -94.9%

CC/C(=C(\c1ccc(O)cc1)c1ccc(OCCNC)cc1)c1ccccc1
inactive: T-47D breast; 1 µM 59.6% | T-47D breast; 10 µM 44.8% | BT-549 breast; 1 µM 91.4% | BT-549 breast; 10 µM 74.4% | MDA-MB-435 melanoma; 1 µM 104% | MDA-MB-435 melanoma; 10 µM 74.5% | SW-620 colon; 1 µM 107% | SW-620 colon; 10 µM 89.9% | MCF7 breast; 1 µM 24.9% | MCF7 breast; 10 µM 25.8% | HCT-116 colon; 1 µM 93.2% | HCT-116 colon; 10 µM 62.4% | HCC-2998 colon; 1 µM 106% | HCC-2998 colon; 10 µM 56.7% | KM12 colon; 1 µM 101% | KM12 colon; 10 µM 65.9% | MDA-MB-468 breast; 1 µM 95.6% | MDA-MB-468 breast; 10 µM 72.4%

C#CCN(C)CCCOc1ccc(N(CC)C(=O)c2cc(C(C)C)c(O)cc2O)cc1Cl
active: BT-549 breast; 10 µM unless noted -8.72% | MDA-MB-435 melanoma; 10 µM unless noted -26.1% | SW-620 colon; 10 µM unless noted 6.65% | MCF7 breast; 10 µM unless noted 0.137% | HCT-116 colon; 10 µM unless noted -3.98% | HCC-2998 colon; 10 µM unless noted -78.2% | KM12 colon; 10 µM unless noted -9.83%
inactive: T-47D breast; 10 µM unless noted 10.1%

CC/C(=C(/c1ccc(O)cc1)c1ccc(OCCN(C)C(=O)COCCOCCNC(=O)Cc2ccc3c(c2)CN([C@@H]2CCC(=O)NC2=O)C3=O)cc1)c1ccccc1
inactive: T-47D breast; 1 µM 19.2% | MDA-MB-435 melanoma; 1 µM 107% | MDA-MB-435 melanoma; 10 µM 73.6% | SW-620 colon; 1 µM 84.2% | SW-620 colon; 10 µM 29.6% | MCF7 breast; 1 µM 36.1% | MCF7 breast; 10 µM 19.6% | HCT-116 colon; 1 µM 96.4% | HCT-116 colon; 10 µM 101% | HCC-2998 colon; 1 µM 97.3% | HCC-2998 colon; 10 µM 48.9% | KM12 colon; 1 µM 105% | KM12 colon; 10 µM 50.3%
active: T-47D breast; 10 µM 6.14% | BT-549 breast; 1 µM -20.3% | BT-549 breast; 10 µM -26%

COc1ccc2[nH]cc(-c3cc4nc(-c5cn(C)c6ncccc56)cc(N)n4n3)c2c1
active: BT-549 breast; 10 µM unless noted -8.26% | SW-620 colon; 10 µM unless noted -53.3% | MCF7 breast; 10 µM unless noted -24.8% | HCT-116 colon; 10 µM unless noted -81.3% | HCC-2998 colon; 10 µM unless noted -96.5% | KM12 colon; 10 µM unless noted -66.2%
inactive: T-47D breast; 10 µM unless noted 33.3% | MDA-MB-435 melanoma; 10 µM unless noted 52.5%

COc1ccc(/C=C/c2nc3ccccc3n3c(-c4cccc([N+](=O)[O-])c4)nnc23)cc1
active: T-47D breast; 10 µM unless noted -7.62% | BT-549 breast; 10 µM unless noted -87.5% | MDA-MB-435 melanoma; 10 µM unless noted -46.5% | SW-620 colon; 10 µM unless noted -22.3% | MCF7 breast; 10 µM unless noted -64.5% | HCT-116 colon; 10 µM unless noted -76.2% | HCC-2998 colon; 10 µM unless noted -84.5% | KM12 colon; 10 µM unless noted -67.3%

COc1ccc(C(=O)C[n+]2cccc3c4ccccc4ccc32)cc1
inactive: T-47D breast; 10 µM unless noted 38.2% | BT-549 breast; 10 µM unless noted 33.2% | MDA-MB-435 melanoma; 10 µM unless noted 37.5% | SW-620 colon; 10 µM unless noted 36.4% | MCF7 breast; 10 µM unless noted 18.1% | HCT-116 colon; 10 µM unless noted 29.8% | HCC-2998 colon; 10 µM unless noted 48.5% | KM12 colon; 10 µM unless noted 34.9%

O=C(Cn1c(/C=C/c2ccc([N+](=O)[O-])cc2)nc2ccccc2c1=O)Nc1ccccc1
inactive: T-47D breast; 10 µM unless noted 79.9% | BT-549 breast; 10 µM unless noted 63.1% | MDA-MB-435 melanoma; 10 µM unless noted 91% | SW-620 colon; 10 µM unless noted 83.6% | MCF7 breast; 10 µM unless noted 78.5% | HCT-116 colon; 10 µM unless noted 61.2% | HCC-2998 colon; 10 µM unless noted 79.8% | KM12 colon; 10 µM unless noted 77.3%

CC/C(=C(\c1ccc(O)cc1)c1ccc(OCCN(C)C(=O)CCOCCNC(=O)c2ccc3c(c2)CN([C@@H]2CCC(=O)NC2=O)C3=O)cc1)c1ccccc1
inactive: T-47D breast; 1 µM 38.3% | T-47D breast; 10 µM 50.4% | BT-549 breast; 10 µM 39.3% | MDA-MB-435 melanoma; 1 µM 100% | MDA-MB-435 melanoma; 10 µM 95.4% | SW-620 colon; 1 µM 87% | SW-620 colon; 10 µM 83.6% | MCF7 breast; 1 µM 27.9% | MCF7 breast; 10 µM 24% | HCT-116 colon; 1 µM 92.7% | HCT-116 colon; 10 µM 94.8% | HCC-2998 colon; 1 µM 99% | HCC-2998 colon; 10 µM 103% | KM12 colon; 1 µM 102% | KM12 colon; 10 µM 103% | MDA-MB-468 breast; 1 µM 25.6%
active: BT-549 breast; 1 µM 9.93% | MDA-MB-468 breast; 10 µM 5.97%

COc1ccc(-c2cc(-c3ccccc3)c(C#N)c(=O)[nH]2)cc1S(N)(=O)=O
inactive: T-47D breast; 10 µM unless noted 102% | BT-549 breast; 10 µM unless noted 89.5% | MDA-MB-435 melanoma; 10 µM unless noted 102% | SW-620 colon; 10 µM unless noted 102% | MCF7 breast; 10 µM unless noted 103% | HCT-116 colon; 10 µM unless noted 103% | HCC-2998 colon; 10 µM unless noted 122% | KM12 colon; 10 µM unless noted 103%

Nc1cc(-c2c[nH]c3ccc(Br)cc23)nc2cc(-c3c[nH]c4ccccc34)nn12
active: T-47D breast; 10 µM unless noted -60.5% | BT-549 breast; 10 µM unless noted -21.4% | MDA-MB-435 melanoma; 10 µM unless noted -75.1% | SW-620 colon; 10 µM unless noted -83.2% | MCF7 breast; 10 µM unless noted -66.8% | HCT-116 colon; 10 µM unless noted -78% | HCC-2998 colon; 10 µM unless noted -78.2% | KM12 colon; 10 µM unless noted -65.4%

Cc1cn(-c2cc(NC(=O)c3ccc(C)c(-n4cc(-c5cnc6cccnn56)nn4)c3)cc(C(F)(F)F)c2)cn1
inactive: T-47D breast; 10 µM unless noted 94.6% | BT-549 breast; 10 µM unless noted 158% | MDA-MB-435 melanoma; 10 µM unless noted 57.7% | SW-620 colon; 10 µM unless noted 84.9% | MCF7 breast; 10 µM unless noted 98.6% | HCT-116 colon; 10 µM unless noted 53.2% | HCC-2998 colon; 10 µM unless noted 82.2% | KM12 colon; 10 µM unless noted 54.9%
